Consider 19 compounds from the supplement of paper PMC6658780.

Molecules are shown by their SMILES. Where a name gives a salt, the structure may show the parent alone. ± gives the standard deviation of the averaged measurements.

For experiment [1], the system named is Klebsiella pneumoniae KPC-119. Briefly: percent growth inhibition of drug alone vs DMSO control; higher = more growth inhibition. As to conditions: antibiotic (0.125x MIC): none (0.1% DMSO).
Experiment [2] relates to Klebsiella pneumoniae NCTC-13439. The description is as above. As to conditions: antibiotic (0.125x MIC): none (0.1% DMSO).
The test system of experiment [3] is Klebsiella pneumoniae KPC-119. Description: percent growth inhibition of drug + antibiotic vs DMSO control; higher = more growth inhibition.
Experiment [4] deals with Klebsiella pneumoniae NCTC-13439. The experiment is described as above.
The test system of experiment [5] is Escherichia coli ATCC BAA-2469. The experiment is described as above. The method, then:
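Prestwick drugs tested at 20 uM and 7 uM with an antibiotic at 0.125x MIC (16 mg/L when MIC >128 mg/L) against E. coli ATCC BAA-2469 (NDM-1) in CAMHB, 384-well plates, duplicate runs. Percent growth inhibition was computed from OD600 (24 h minus 0 h) relative to DMSO wells. Drug + DMSO-only wells are also given. […]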

[6] abbreviates: antibiotic (0.125x MIC): gentamicin, 7 µM.
Where [7] appears, read: antibiotic (0.125x MIC): gentamicin, 20 µM.
The mark [8] stands for this setting: antibiotic (0.125x MIC): meropenem, 7 µM.
The mark [9] stands for this setting: antibiotic (0.125x MIC): meropenem, 20 µM.
The mark [10] stands for this setting: antibiotic (0.125x MIC): ciprofloxacin, 7 µM.
The mark [11] stands for this setting: antibiotic (0.125x MIC): ciprofloxacin, 20 µM.
Where [12] appears, read: antibiotic (0.125x MIC): tigecycline, 7 µM.
The mark [13] stands for this setting: antibiotic (0.125x MIC): tigecycline, 20 µM.
Setting [14] is: antibiotic (0.125x MIC): colistin, 7 µM.
Where [15] appears, read: antibiotic (0.125x MIC): colistin, 20 µM.

Consider `O=C(O)c1cn(-c2ccc(F)cc2)c2cc(N3CCNCC3)c(F)cc2c1=O` [Sarafloxacin], for which the “percent growth inhibition of drug alone” value worked out at 56.9 ± 1.9% in experiment [1] (7 µM), 98.9 ± 1.1% in experiment [1] (20 µM), 19.6 ± 1.8% in experiment [2] (7 µM) and 98.4 ± 1.6% in experiment [2] (20 µM). Further, the percent growth inhibition in experiment [3] (setting [6]) came out at 99.81 ± 0.1%; in experiment [3] (setting [7]) it was 99.82 ± 0.22%; in experiment [3] (setting [8]) it was 99.613 ± 0.042%; in experiment [3] (setting [9]), 83.6 ± 19%; in experiment [4] (setting [10]) it was 59.24 ± 0.15%; in experiment [4] (setting [11]), 99.59 ± 0.23%. Besides, the figures for the percent growth inhibition in experiment [4] (setting [12]) and in experiment [4] (setting [13]) were 50 ± 14% and 99.57 ± 0.39%, respectively.
As for `CC[C@H]1OC(=O)[C@H](C)[C@@H](O[C@H]2C[C@@](C)(OC)[C@@H](O)[C@H](C)O2)[C@H](C)[C@@H](O[C@@H]2O[C@H](C)C[C@H](N(C)C)[C@H]2O)[C@](C)(O)C[C@@H](C)CN(C)[C@H](C)[C@@H](O)[C@]1(C)O` [Azithromycin], the “percent growth inhibition of drug alone” value came to 5.21 ± 1.8% in experiment [1] (7 µM), 21.1 ± 1% in experiment [1] (20 µM), 55.2 ± 6.6% in experiment [2] (7 µM) and 74.4 ± 19% in experiment [2] (20 µM). The percent growth inhibition in experiment [3] (setting [14]) amounted to 40.9 ± 12%; in experiment [3] (setting [15]), 98.78 ± 0.7%; in experiment [4] (setting [10]) it was 44.5 ± 5.6%; in experiment [4] (setting [11]), 99.666 ± 0.042%; in experiment [4] (setting [12]), 64.2 ± 2.8%.
As to `O=C(O)CN(CCN(CC(=O)O)CC(=O)O)CCN(CC(=O)O)CC(=O)O` [Pentetic acid], in experiment [5] (setting [8]), the percent growth inhibition is -3.74 ± 3.2%.
Turning to `CC(C)NC[C@H](O)COc1ccc(CC(N)=O)cc1` [(S)-(-)-Atenolol], the results for the “percent growth inhibition of drug alone” value in experiment [1] (7 µM) and in experiment [1] (20 µM) were 0.932 ± 4.5% and -0.0403 ± 1.4%, respectively. Besides, in experiment [3] (setting [15]), the percent growth inhibition was -1.42 ± 6%.
For the compound `O=c1[nH]c(=O)n([C@H]2C[C@H](O)[C@@H](CO)O2)cc1F` [Floxuridine], the “percent growth inhibition of drug alone” value in experiment [1] (7 µM) was found to be 34.2 ± 2.8%; in experiment [1] (20 µM), 92.8 ± 5.4%; in experiment [2] (7 µM), 43.4 ± 0.88%; in experiment [2] (20 µM), 99.63 ± 0.17%. Moreover, the percent growth inhibition in experiment [3] (setting [15]) is 98.9 ± 1.5%; in experiment [3] (setting [8]), 89.6 ± 10%; in experiment [3] (setting [9]), 98.5 ± 1.4%; in experiment [4] (setting [10]), 64.6 ± 15%; in experiment [4] (setting [11]), 99.05 ± 0.42%.
On to `OCCOCCN1CCN(C2=Nc3ccccc3Sc3ccccc32)CC1` [Quetiapine hemifumarate], for which the “percent growth inhibition of drug alone” value is -3.12 ± 4% in experiment [1] (7 µM), -3.25 ± 2.9% in experiment [1] (20 µM), -15.6 ± 19% in experiment [2] (7 µM) and -5.29 ± 6.1% in experiment [2] (20 µM). Also, the percent growth inhibition in experiment [3] (setting [15]) is -8.06 ± 1.8%; in experiment [4] (setting [12]), -9.2 ± 16%; in experiment [4] (setting [13]) it was -7.45 ± 10%.
`CC(=O)OC[C@H]1O[C@@H]([S-])[C@H](OC(C)=O)[C@@H](OC(C)=O)[C@@H]1OC(C)=O.CCP(CC)CC.[Au+]` [Auranofin]: the “percent growth inhibition of drug alone” value in experiment [1] (7 µM) amounted to 10 ± 0.89%; in experiment [1] (20 µM), 50.22 ± 0.3%; in experiment [2] (7 µM), 9.98 ± 8.3%; in experiment [2] (20 µM), 22.6 ± 13%. The percent growth inhibition worked out at 101 ± 3.5% in experiment [3] (setting [14]); 96.14 ± 0.42% in experiment [3] (setting [15]); 33.2 ± 9.4% in experiment [3] (setting [6]); 99.78 ± 0.2% in experiment [3] (setting [7]); 98.3 ± 1.4% in experiment [3] (setting [8]); 99.5 ± 0.13% in experiment [3] (setting [9]). In experiment [4] (setting [10]), the percent growth inhibition stood at 10.8 ± 5.5%.
Turning to `Cc1c(OCC(F)(F)F)ccnc1C[S+]([O-])c1nc2ccccc2[nH]1` (stereo not given) [Lansoprazole], the percent growth inhibition in experiment [5] (setting [7]) turned out to be 12.5 ± 18%.
In the case of `CN(C)c1ccc(O)c2c1C[C@H]1C[C@H]3[C@H](N(C)C)C(O)=C(C(N)=O)C(=O)[C@@]3(O)C(O)=C1C2=O` [Minocycline hydrochloride], the “percent growth inhibition of drug alone” value was 10.9 ± 1.6% in experiment [1] (7 µM), 52.8 ± 2.3% in experiment [1] (20 µM), 3.05 ± 3.2% in experiment [2] (7 µM) and 6.86 ± 3.9% in experiment [2] (20 µM). For the same compound, the percent growth inhibition is 97.33 ± 0.15% in experiment [3] (setting [14]); 97.8 ± 1.9% in experiment [3] (setting [15]); 6.41 ± 2.8% in experiment [3] (setting [6]); 95.3 ± 1.8% in experiment [3] (setting [7]); -1.9 ± 6.7% in experiment [4] (setting [12]); 49.8 ± 7.5% in experiment [4] (setting [13]).
`CO[C@H]1/C=C/O[C@@]2(C)Oc3c(C)c(O)c4c(O)c(c5c(nc6cc(C)ccn65)c4c3C2=O)NC(=O)/C(C)=C\C=C\[C@H](C)[C@H](O)[C@@H](C)[C@@H](O)[C@@H](C)[C@H](OC(C)=O)[C@@H]1C` [Rifaximin]: the “percent growth inhibition of drug alone” value amounted to 18.5 ± 1.3% in experiment [1] (7 µM), 71.9 ± 2.4% in experiment [1] (20 µM), 1.28 ± 0.063% in experiment [2] (7 µM) and 17.5 ± 13% in experiment [2] (20 µM). Also, the percent growth inhibition was 99.23 ± 0.84% in experiment [3] (setting [14]); -1.2 ± 3.8% in experiment [4] (setting [10]); 50.5 ± 1.9% in experiment [4] (setting [11]); 7.05 ± 5.2% in experiment [4] (setting [12]); 50.7 ± 4% in experiment [4] (setting [13]).
On to `Clc1ccc(CCC(Cn2ccnc2)Sc2c(Cl)cccc2Cl)cc1` (stereo not given) [Butoconazole nitrate], for which the “percent growth inhibition of drug alone” value is -1.2 ± 2.2% in experiment [1] (7 µM) and 2.34 ± 3.2% in experiment [1] (20 µM). Moreover, in experiment [3] (setting [15]), the percent growth inhibition came to 6.76 ± 0.1%.
`CO[C@H]1/C=C/O[C@@]2(C)Oc3c(C)c(O)c4c(O)c(c(/C=N/N5CCN(C6CCCC6)CC5)c(O)c4c3C2=O)NC(=O)/C(C)=C\C=C\[C@H](C)[C@H](O)[C@@H](C)[C@@H](O)[C@@H](C)[C@H](OC(C)=O)[C@@H]1C` [Rifapentine]: the “percent growth inhibition of drug alone” value was determined as 2.17 ± 1.7% in experiment [1] (7 µM), 34.82 ± 0.22% in experiment [1] (20 µM), 6.76 ± 7.4% in experiment [2] (7 µM) and 11.1 ± 17% in experiment [2] (20 µM). In addition, the percent growth inhibition in experiment [3] (setting [15]) is 93.01 ± 0.93%; in experiment [3] (setting [6]), 4.75 ± 13%; in experiment [4] (setting [12]), 14.7 ± 5.3%; in experiment [4] (setting [13]), 42.9 ± 12%.
On to `Nc1nnc(-c2cccc(Cl)c2Cl)c(N)n1` [Lamotrigine], for which the percent growth inhibition in experiment [5] (setting [6]) was determined as 7.06 ± 4.8%.
For `NS(=O)(=O)c1cc2c(cc1C(F)(F)F)NC(Cc1ccccc1)NS2(=O)=O` (stereo not given) [Bendroflumethiazide], the percent growth inhibition in experiment [5] (setting [6]) was -0.966 ± 1.2%.
Take `CC(Cc1cccc(C(F)(F)F)c1)NCCOC(=O)c1ccccc1` (stereo not given) [Benfluorex]: the figures for the “percent growth inhibition of drug alone” value in experiment [1] (7 µM) and in experiment [1] (20 µM) were 1.43 ± 3% and -0.224 ± 0.36%, respectively. For the same compound, the percent growth inhibition in experiment [3] (setting [15]) was 4.58 ± 2.8%.
In the case of `CN[C@@H]1[C@@H](O[C@H]2O[C@H](CO)[C@@H](N)[C@H](O)[C@H]2O)OC2C[C@@H](N)[C@@H](O[C@H]3[C@H](O)[C@@H](O)[C@H](N)C[C@@H]3N)OC2[C@@H]1O` (stereo not given in full) [Apramycin], the “percent growth inhibition of drug alone” value in experiment [1] (7 µM) was determined as 4.95 ± 5.6%; in experiment [1] (20 µM), 52.9 ± 1.4%; in experiment [2] (7 µM), 4.78 ± 15%; in experiment [2] (20 µM), 88 ± 17%. Moreover, the percent growth inhibition worked out at 27.9 ± 0.46% in experiment [3] (setting [6]), 99.968 ± 0.004% in experiment [3] (setting [7]), 35.7 ± 13% in experiment [4] (setting [12]) and 100 ± 0.19% in experiment [4] (setting [13]).
`CCN(CC)CCOC(=O)C1(C2CCCCC2)CCCCC1` [Dicyclomine hydrochloride]: the “percent growth inhibition of drug alone” value in experiment [1] (7 µM) was 0.63 ± 2%; in experiment [1] (20 µM), 2.04 ± 2.2%. The percent growth inhibition in experiment [3] (setting [15]) was -2.28 ± 7.1%.
`COc1cnc(NS(=O)(=O)c2ccc(N)cc2)nc1` [Sulfameter]: the results for the “percent growth inhibition of drug alone” value in experiment [1] (7 µM) and in experiment [1] (20 µM) were -1.55 ± 2.6% and -0.515 ± 1.5%, respectively. Further, the percent growth inhibition in experiment [3] (setting [15]) was -5.03 ± 15%.
The like results for `CCN1CCC[C@H]1CNC(=O)c1c(O)c(Cl)cc(Cl)c1OC` [Raclopride] were, in that order, -0.791 ± 2.4%, 0.378 ± 5.2% and -4.39 ± 0.64%.
